Reference: PubChem BioAssay (NCI)
The panel holds about 83,000 compounds, 20% with a hit somewhere; the sample as a whole holds those more often.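 Method: cells in 96-well plates; compound added at one concentration; 48 h incubation; percent growth measured; values under 10 scored active.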 Activity calls are given as the source filed them.

What was measured:
Assay in all cases: NCI-60 one-dose screen, 48 h (100 = growth as untreated, 0 = no growth, -100 = all killed)
[1] = test system: NCI-H23 lung; details: 10 µM unless noted
[2] = test system: NCI-H226 lung; details: 10 µM unless noted
[3] = test system: NCI-H322M lung; details: 10 µM unless noted
[4] = test system: HOP-62 NSCLC; details: 10 µM unless noted
[5] = test system: NCI-H460 lung; details: 10 µM unless noted
[6] = test system: HOP-92 NSCLC; details: 10 µM
[7] = test system: NCI-H522 lung; details: 10 µM unless noted
[8] = test system: A549/ATCC NSCLC; details: 10 µM unless noted
[9] = test system: 786-0 renal; details: 10 µM unless noted
[10] = test system: DU-145 prostate; details: 10 µM unless noted
[11] = test system: K-562 leukemia; details: 10 µM unless noted
[12] = test system: MALME-3M melanoma; details: 10 µM unless noted
[13] = test system: MDA-MB-231 breast; details: 10 µM unless noted
[14] = test system: RXF 393 renal; details: 10 µM unless noted
[15] = test system: SF-268 CNS; details: 10 µM unless noted
[16] = test system: SF-295 CNS; details: 10 µM unless noted
[17] = test system: SF-539 CNS; details: 10 µM unless noted
[18] = test system: UACC-257 melanoma; details: 10 µM unless noted
[19] = test system: COLO 205 colon; details: 10 µM unless noted

Measured: growth

Cc1ccc(-n2cc(/C=N/NC(=O)c3ccncc3)c(-c3ccc(S(C)(=O)=O)cc3)n2)cc1
inactive: [1] 83% | [2] 101% | [3] 93.5% | [4] 88.7% | [5] 101% | [6] 97.5% | [7] 68.8% | [8] 103% | [9] 90% | [10] 97.3% | [11] 32.3% | [12] 68.7% | [13] 79.5% | [14] 103% | [15] 100% | [16] 102% | [17] 91.8% | [18] 96.5%

Oc1ccc(CSc2nnc(-c3ccc(Cl)cc3)n2-c2ccccc2)c2cccnc12
active: [5] 2.03% | [16] 4.65%
inactive: [1] 31.2% | [2] 50.9% | [3] 41.6% | [4] 16.9% | [6] 16.3% | [7] 36.4% | [8] 26% | [9] 44.2% | [10] 38.8% | [11] 22.1% | [12] 29.6% | [13] 58.5% | [14] 56.3% | [15] 30.7% | [17] 22% | [18] 29.3%

Clc1cccc(/C=N/Nc2nc(N/N=C/c3cccc(Cl)c3Cl)nc(N3CCCCC3)n2)c1Cl
inactive: [1] 99.7% | [2] 97.5% | [3] 90% | [4] 98.2% | [5] 33.8% | [6] 86.2% | [7] 76.6% | [8] 55.6% | [9] 102% | [10] 73.4% | [11] 78.1% | [12] 92.5% | [13] 84.2% | [14] 112% | [15] 86.4% | [16] 92.7% | [17] 84.3% | [18] 100%

O=C(O)c1ccc(-n2cc(CNc3cccc(Cl)c3)c(-c3ccc(F)cc3)n2)cc1
inactive: [1] 101% | [2] 112% | [3] 103% | [4] 101% | [5] 98% | [6] 105% | [7] 92.2% | [8] 92.7% | [9] 110% | [19] 120% | [10] 102% | [11] 76.4% | [12] 82.8% | [13] 91.7% | [15] 109% | [16] 87.6% | [17] 96.1% | [18] 96.8%

O=C(NNc1nc2cc(F)ccc2n2c(CN3CC4CNCC4C3)ccc12)c1cnccn1 (stereo not drawn)
inactive: [1] 35.4% | [2] 25% | [3] 31.8% | [4] 24.9% | [6] 50.8% | [7] 16.9% | [8] 21.5% | [9] 16.3% | [19] 18.3% | [10] 27.5% | [11] 15.6% | [12] 18.9% | [13] 39.5% | [15] 22.3% | [17] 15.1% | [18] 13.7%
active: [5] 4.93% | [16] 2.89%

N#Cc1cnc2ccc(-c3cnc4[nH]ncc4c3)cc2c1N1CCc2cc(F)c(Cl)cc21
inactive: [3] 15.3% | [9] 11% | [19] 12% | [11] 16.6% | [13] 10.9% | [18] 36%
active: [1] 7.08% | [2] -0.212% | [4] 3.97% | [5] 3.18% | [6] -7.43% | [7] 1.37% | [8] 9.1% | [10] 7.85% | [12] 0.688% | [15] 8.85% | [16] -18.8% | [17] -27.1%

O=C(CNc1nc(-c2cccc([N+](=O)[O-])c2)cs1)Nc1cccc(Cl)c1
inactive: [1] 96% | [2] 99.4% | [3] 101% | [4] 96.6% | [5] 113% | [6] 104% | [7] 98.3% | [8] 108% | [9] 105% | [19] 112% | [10] 112% | [11] 97.1% | [12] 104% | [13] 101% | [15] 99.7% | [16] 102% | [17] 101% | [18] 118%

CN1CCN(c2ccc(/C=N/Nc3nc4ccccc4c(=O)n3-c3ccccc3)cc2)CC1
inactive: [1] 103% | [2] 101% | [3] 103% | [4] 96.2% | [5] 109% | [6] 102% | [7] 93% | [8] 103% | [9] 91.6% | [19] 103% | [10] 109% | [11] 103% | [12] 102% | [13] 105% | [15] 90.7% | [16] 101% | [17] 101% | [18] 114%

O=C(NNc1nc2cc(F)ccc2n2c(CN3CCCC3)ccc12)c1cnccn1
active: [5] 2.93% | [7] -3.33% | [19] 7.69% | [16] 6.2% | [17] 1.5% | [18] 0.872%
inactive: [1] 26.3% | [2] 18.2% | [3] 27.1% | [4] 17.6% | [6] 18.2% | [8] 13.6% | [9] 12.7% | [10] 17.2% | [11] 11.1% | [12] 37.4% | [13] 31.4% | [15] 22.1%

CCOC(=O)c1c(NC(=O)c2ccccc2C(F)(F)F)sc2c1CCC(=O)C2
active: [7] 5.03% | [17] -6.66%
inactive: [1] 23.3% | [2] 60.8% | [3] 113% | [4] 64.8% | [5] 33.3% | [6] 40.1% | [8] 97.5% | [9] 104% | [19] 56.7% | [10] 95.3% | [11] 12.8% | [12] 73% | [13] 15.2% | [15] 22.9% | [16] 41.6% | [18] 98.9%

CCOc1ccc(NC2=C(Cl)C(=O)c3nc(C)ccc3C2=O)cc1
inactive: [3] 32.4% | [4] 72.1% | [5] 13.4% | [8] 46.2% | [19] 98.2% | [15] 32.3% | [16] 51%
active: [1] -61% | [2] -52.6% | [6] -87% | [7] -61.6% | [9] 8.39% | [10] -92.7% | [11] -4.17% | [12] -90.6% | [13] -71.7% | [17] -58.8% | [18] -89.2%

COc1c(N2CC3CCCNC3C2)c(F)cc2c(=O)c(C(=O)N/N=C/c3ccc(Br)cc3)cn(C3CC3)c12 (stereo not drawn)
active: [11] -18.5%
inactive: [1] 88.3% | [2] 91.4% | [3] 89% | [4] 88.4% | [5] 86% | [6] 57.9% | [7] 77.6% | [8] 83.1% | [9] 85.3% | [19] 100% | [10] 85.5% | [12] 82.8% | [13] 56.1% | [15] 82.4% | [16] 101% | [17] 72.7% | [18] 100%

NS(=O)(=O)c1ccc(-n2cc(CN3CCNCC3)nn2)cc1
inactive: [1] 106% | [2] 101% | [3] 113% | [4] 102% | [5] 108% | [6] 113% | [7] 98.4% | [8] 110% | [9] 99.4% | [10] 111% | [11] 95.9% | [12] 112% | [13] 105% | [14] 111% | [15] 102% | [16] 106% | [17] 98.7% | [18] 111%

CS(=O)(=O)Nc1cc(-c2ccc3ncc(C#N)c(NCc4cccc(F)c4)c3c2)cnc1Cl
inactive: [3] 12.5% | [7] 10.7% | [9] 10.8% | [10] 17.8% | [11] 14.1%
active: [1] -1.85% | [2] 9.2% | [4] -6.39% | [5] 5.88% | [6] -15.7% | [8] 7.5% | [19] -45.9% | [12] -35.7% | [13] 0.274% | [15] 3.62% | [16] -21.9% | [17] -26.4% | [18] 1.5%

CC1=NC2=NN3C(=NN2C(c2ccccc2)=C1)N=NC(c1ccc(Br)cc1)=C3c1ccc(Br)cc1
inactive: [1] 105% | [2] 102% | [3] 101% | [4] 102% | [5] 112% | [6] 110% | [7] 98.5% | [8] 109% | [9] 107% | [10] 112% | [11] 96.9% | [12] 53.6% | [13] 95.7% | [14] 138% | [15] 102% | [16] 106% | [17] 97.2% | [18] 109%

CNC(=O)c1c(NC(=O)c2ccccc2C(F)(F)F)sc2c1CCC(=O)C2
inactive: [1] 13.9% | [2] 64.2% | [3] 105% | [4] 98.6% | [5] 57.4% | [8] 70.9% | [9] 39.6% | [19] 16.2% | [10] 99.9% | [11] 12.9% | [12] 54% | [13] 26.5% | [15] 33.2% | [16] 82.2% | [17] 14.5% | [18] 72.4%
active: [6] 1.45% | [7] 3.39%
